CHRM4 agonist: agonists of human muscarinic M4 receptor (CHRM4); P08173; CHO-K1 hM4/Gqi5, Fluo-8 calcium fluorescence; vehicle 0%, full acetylcholine response 100%; activation, % at 3 µM; hit rate 0.14% among 360,000;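 active = activation above the run mean over all test wells plus 3 SD, cut at about 32% in these data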;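 note: peak over basal fluorescence ratio per well then scaled between controls; 0% = DMSO wells and 100% = acetylcholine at EC100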
Target sequence (P08173 whole entry, looked up): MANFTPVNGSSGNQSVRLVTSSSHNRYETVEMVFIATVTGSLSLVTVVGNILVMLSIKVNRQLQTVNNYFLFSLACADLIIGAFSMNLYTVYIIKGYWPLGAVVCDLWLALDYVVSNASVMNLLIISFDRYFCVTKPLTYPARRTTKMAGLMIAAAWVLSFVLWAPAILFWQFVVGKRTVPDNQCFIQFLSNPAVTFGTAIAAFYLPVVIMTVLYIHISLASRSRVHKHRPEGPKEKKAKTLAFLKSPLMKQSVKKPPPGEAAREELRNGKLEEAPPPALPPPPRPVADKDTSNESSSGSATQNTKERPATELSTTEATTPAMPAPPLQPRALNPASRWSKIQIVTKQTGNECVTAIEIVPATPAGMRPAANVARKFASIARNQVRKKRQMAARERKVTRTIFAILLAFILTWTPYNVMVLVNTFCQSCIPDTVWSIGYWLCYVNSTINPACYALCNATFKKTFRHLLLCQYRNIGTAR
M4 antag: blocks acetylcholine activation of human M4 receptor; hit rate 0.73% among 360,000; P08173; inhibition, % at 3 µM; CHO-hM4 cells, ACh EC80, Fluo-8 calcium fluorescence;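 active = inhibition above its plate's cutoff, the mean inhibition of sample wells plus 3 SD, cut at about 27% in these data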;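 note: 0% = acetylcholine EC80 with DMSO and 100% = DMSO without agonist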
M1 ag: activates human CHRM1 receptor; CHO-K1 hM1, Fluo-8 calcium fluorescence, agonist mode; 0% DMSO, 100% acetylcholine EC100; hit rate 0.33% among 360,000; activation, % at 3 µM; P11229;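 active = activation above the run's mean compound activation plus 3 SD, cut at about 16% in these data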;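 note: peak over basal fluorescence ratio within a 140 s kinetic read after compound addition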
CHRM4 PAM: positive allosteric modulators of human muscarinic M4 receptor. P08173. CHO-K1 hM4/Gqi5, Fluo-8 calcium fluorescence, ACh EC20; 0% = ACh EC20, 100% = maximal ACh. activation, % at 3 µM. hit rate 0.4% among 360,000;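 active = activation above its plate's cutoff, the mean activation of sample wells plus 3 SD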
CHRM1 PAM: positive allosteric modulators of human M1 muscarinic receptor. CHO-K1 hM1, Fluo-8 calcium fluorescence, ACh EC20; 0% = ACh EC20, 100% = maximal ACh. activation, % at 3 µM. hit rate 0.088% among 360,000. AID 588819; in the data active = activation above about 19%, passing the limit was not always enough
M1 antag: blocks human M1 muscarinic receptor. CHO-K1 hM1, Fluo-8 calcium fluorescence, ACh EC80 antagonist. P11229. hit rate 1.3% among 360,000. inhibition, % at 3 µM;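 active = percent inhibition above its own plate's cutoff, namely the mean of that plate's compound wells plus 3 SD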;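 note: peak over basal fluorescence ratio during 140 s after agonist addition; 0% = ACh EC80 plus DMSO and 100% = DMSO alone without agonist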
Numbers without * were called inactive; . = not tested or not shown. The list is not random: actives were taken first. Their share in the collection is about 2.2%.

SMILES	CHRM4 agonist	M4 antag	M1 ag	CHRM4 PAM	CHRM1 PAM	M1 antag
N#Cc1c(NC(=O)c2cc(C3CC3)on2)sc2c1CCC2	0	-18	4	-3	15	-17
CC(C)(C)N(Cc1ccccc1)C(=O)c1ccc2c(c1)OCCO2	3	29*	-5	-17	-18	23
CC1(c2ccc(OC(F)F)cc2)NC(=O)N(CC(=O)Nc2ccc3[nH]c(=O)[nH]c3c2)C1=O (configuration not stated)	1	7	-1	6	12	-13
O=[N+]([O-])c1ccc(CS(=O)(=O)c2ccc(Cl)cc2)cc1	1	6	-8	-6	-2	41*
COC(=O)c1ccc(N=Nc2c(C)[nH]n(-c3ccccc3)c2=O)cc1	0	3	-1	-2	13	-22
C=CCN1CCN(c2ccncc2S(=O)(=O)N2CCCCC2)CC1	1	0	-7	-1	-18	31*
CCC(=O)N1CCc2cc(S(=O)(=O)N(CC)c3cccc(C)c3)ccc21	2	-9	0	6	2	-23
c1ccc2c(c1)CCCc1cc(NCCN3CCOCC3)nnc1-2	1	34*	-7	-7	-21	58
COc1ccc(-n2nc(C(=O)NCC(=O)Nc3ccccn3)c3ccccc3c2=O)cc1	0	5	-3	3	14	-10
O=C(Nc1ccc(N2CCN(c3ccc(C(F)(F)F)cn3)CC2)nc1)c1cccs1	0	-4	0	5	0	-1
Fc1cccc(F)c1CSc1nc2ccccc2[nH]1	0	7	-6	-4	1	3
COc1ccccc1Nc1nc(NCC2CCCO2)c2ccccc2n1 (configuration not stated)	9	-12	-15	-5	-9	-7
CN1CCN(CC(=O)Nc2c(C(=O)c3ccccc3)oc3ccccc23)CC1	1	7	-14	-7	-38	60*
CCOC(=O)[C@]12CCCC=C1N(Cc1ccco1)C(=O)[C@H](CC(=O)N1CCN(C(=O)c3ccco3)CC1)C2	-2	-3	.	24*	.	.
CCOC1=C2[C@@H](CN(S(=O)(=O)c3ccccc3C)[C@H]2c2ccc(Cl)cc2)[C@H]2C(=O)NC(=O)[C@H]2C1	2	43*	0	-14	10	-10
O=C(CCN1C(=O)/C(=C/c2ccccc2)SC1=S)NCCc1ccc(O)cc1	16	18	5	-10	-15	34
COc1ccc(-c2c(C#Cc3ccsc3)c3cc(-c4ccc5c(c4)OCO5)ccc3n2C)cc1	2	-12	2	12	16	-20
CCN=C(NCC)SC1CC(=O)N(c2cccc(OCC)c2)C1=O (configuration not stated)	19	33*	2	-9	-12	44*
CC(C)(C)CN1CCC(Oc2cccc(C(=O)NCCCOc3cccnc3)c2)CC1	4	68*	-5	-15	-3	17
COCCNC(=O)C(c1ccc(F)cc1)N(C(=O)CCC(=O)Nc1ccccn1)c1ccc(C)cc1 (configuration not stated)	16	23	-5	30*	7	-2
CCc1nn(CC(=O)NC(C)CCc2ccccc2)c(=O)c2cc3cc(F)ccc3n12 (configuration not stated)	2	1	-1	-3	14	-15
CN(C)CCNC(=O)COc1ccc(Cl)cc1Cl	2	1	-9	1	0	-2
CCc1nc(SCC(=O)Nc2cc(OC)ccc2OC)c2c(C)c(C)sc2n1	1	5	-7	0	-11	33*
COc1ccc(Nc2ncc(C(=O)N3CCN(Cc4ccccc4)CC3)c3ccccc23)cc1	23	28*	1	-28	-11	32*
O=C1CCC/C(=N\NC(=O)c2ccc(CSc3cccc4cccnc34)cc2)C1	3	0	20*	8	11	-14
SMILES	CHRM4 agonist	M4 antag	M1 ag	CHRM4 PAM	CHRM1 PAM	M1 antag
OCC1(Cc2ccccc2F)CCCN(CCc2ccccc2)C1 (configuration not stated)	2	26	-10	-14	-25	31*
Cc1cccc(C(=O)Nc2ccc(C(=O)/C=C/c3ccncc3)cc2)c1	17	33*	1	-13	-8	30
CCOc1[nH]n(-c2ccccc2)c(=O)c1C=Nc1ccc(F)cc1F	1	-7	-4	7	5	-2
C[C@H](CO)N1C[C@H](C)[C@@H](CN(C)S(=O)(=O)c2ccccc2)Oc2ccc(NC(=O)Nc3ccc(C(F)(F)F)cc3)cc2C1=O	1	1	-7	-4	-7	1
O=C(COC(=O)/C=C/c1ccc(Cl)cc1)Nc1ccc2c(c1)OCCO2	3	-14	-4	34*	6	-5
O=C1Nc2ccccc2C(=O)N2[C@H](c3cccc(Br)c3)[C@@H]3C(=O)N(Cc4ccccc4)C(=O)[C@@H]3[C@H]12	2	5	8	8	13	-7
C[C@]12CC[C@H]3[C@@H](CCC4=CC(=O)CC[C@@]43C)[C@@H]1CC[C@@H]2C(=O)CO	2	-6	-4	-1	2	-26
COCCn1cnc2c1c(=O)n(CC(=O)Nc1cc(C)on1)c(=O)n2Cc1ccccc1	1	4	-1	24*	6	-37
Cc1noc(C)c1CSc1nc2ccccc2[nH]1	1	8	-8	-11	-20	24*
CCOc1ccc(S(=O)(=O)NCCC(=O)NCC(c2ccc(OC)cc2)N2CCOCC2)cc1 (configuration not stated)	0	5	-7	0	8	-19
CCCN(CC(=O)Nc1ccccc1C)C(=O)C1CCN(C(=O)Nc2ccccc2)CC1	2	-19	0	21*	12	-33
COc1ccc(S(=O)(=O)Nc2cccc3c2O[C@H](CN(C)CC2CC2)[C@@H](C)CN([C@H](C)CO)C3=O)cc1	-1	0	8	-1	10	7
Cc1[nH]c(C)c(S(=O)(=O)NCc2ccc(N(C)C)cc2)c1C(=O)N1CCCC1	1	2	0	18*	-1	19
N#C/C(=C/c1ccc(N2CCOCC2)o1)C(=O)Nc1ccccc1	54*	13	50*	-16	-23	32
O=S(=O)(Nc1nc2ccccc2[nH]1)c1ccc2ccccc2c1	2	70*	-8	-33	-22	65*
CCN(CC)CCN(C(=O)c1ccc([N+](=O)[O-])cc1)c1nc2c(OC)cccc2s1	2	-13	-5	16	2	-5
COCCCOc1cc(NCc2ccccc2)c2ncn(C(C)C)c2c1	0	-13	2	12	17	-11
CCOC(=O)C1CCCN(c2cc(=O)n(Cc3ccc(F)cc3)c(=O)[nH]2)C1 (configuration not stated)	4	4	22*	0	-9	1
Cc1cc(C)c(-c2c(O)c3cccc4c3n(c2=O)CCC4)c(C)c1	0	0	-3	-3	1	0
CN(C(=O)COC(=O)c1ccccc1SCC(=O)N1CCCC1)c1ccccc1	22	-10	2	-11	-12	22
